Data taken from PubChem BioAssay (NCI).
The panel holds about 79,000 compounds, 15% with a hit somewhere; the sample as a whole holds those more often. Unmarked numbers belong to inactive results. The source made the active and inactive calls. No stated cut-off is given here; in the data, active means growth inhibition above about 70%; inactive means the rest.

Tests used:
[1] = NCI Yeast Anticancer Drug Screen. Data for the rad50 strain (AID 155);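 further: 0% = growth of vehicle-only cultures of the same strain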; conditions: S. cerevisiae rad50 strain growth inhibition, stronger effect = higher value
Summary of the method: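 Inhibition values express reduced yeast growth in compound-treated cultures relative to vehicle-treated controls.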

[2] = NCI Yeast Anticancer Drug Screen. Data for the mec2-1 strain (AID 157); conditions: S. cerevisiae mec2-1 strain, stronger effect = higher value
Summary of the method: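 Each compound was tested on mec2-1 yeast, a strain altered in DNA damage repair or cell cycle control. Growth inhibition is reported relative to vehicle.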

[3] = NCI Yeast Anticancer Drug Screen. Data for the sgs1 mgt1 strain (AID 161);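 further: 0% = growth of cultures given vehicle only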; conditions: S. cerevisiae sgs1 mgt1 strain, stronger effect = higher value
Summary of the method: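 Test agents were incubated with a DNA-repair-mutant yeast strain. Growth was then read and compared against vehicle-treated controls.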

[4] = NCI Yeast Anticancer Drug Screen. Data for the cln2 rad14 strain (AID 165);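 further: 0% = growth equal to vehicle treated cultures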; conditions: S. cerevisiae cln2 rad14 strain, stronger effect = higher value
Summary of the method: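 Test compounds were added to cln2 rad14 yeast cultures; inhibition of growth was then determined by comparison with vehicle treatment.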

[5] = NCI Yeast Anticancer Drug Screen. Data for the bub3 strain (AID 167); conditions: S. cerevisiae bub3 mutant strain, stronger effect = higher value
Summary of the method: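 Steps: expose the mutant yeast strain to compound; grow alongside vehicle-treated cultures; measure growth; express inhibition against the vehicle cultures.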

[6] = NCI Yeast Anticancer Drug Screen. Data for the mlh1 rad18 strain (AID 175); conditions: S. cerevisiae mlh1 rad18 strain growth inhibition, stronger effect = higher value
Summary of the method: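 Inhibition values reflect reduced growth of mutant yeast versus vehicle-treated controls following compound exposure; the mutations affect DNA damage repair.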

[7] = at 5.0 µM (retest, dose inferred, filed as 0.5)
[8] = at 50.0 µM (retest, dose inferred, filed as 5.0)

C[C@]12Cc3cn4ncnc4nc3CC1CC[C@@H]1[C@@H]2CC[C@]2(C)C(O)CC[C@@H]12 (some centres not stated)
growth inhibition [1, 7]: 21% | growth inhibition [1, 8]: 97% (active) | growth inhibition ([1]; at 50.0 µM): 97.5% (active) | growth inhibition [2, 7]: 24% | growth inhibition [2, 8]: 99% (active) | growth inhibition ([2]; at 50.0 µM): 95% (active) | growth inhibition [3, 7]: 60% | growth inhibition [3, 8]: 99% (active) | growth inhibition ([3]; at 50.0 µM): 98% (active) | growth inhibition [4, 7]: 25% | growth inhibition [4, 8]: 91% (active) | growth inhibition ([4]; at 50.0 µM): 78.7% (active) | growth inhibition [5, 7]: 24% | growth inhibition [5, 8]: 97% (active) | growth inhibition ([5]; at 50.0 µM): 97% (active) | growth inhibition [6, 7]: 48% | growth inhibition [6, 8]: 98% (active) | growth inhibition ([6]; at 50.0 µM): 98.6% (active)

O=C(Oc1ccc(S(=O)(=O)F)cc1F)c1ccccc1Cl
growth inhibition [1, 7]: 5% | growth inhibition [1, 8]: 99% (active) | growth inhibition ([1]; at 50.0 µM): 99.2% (active) | growth inhibition [2, 7]: 5% | growth inhibition [2, 8]: 99% (active) | growth inhibition ([2]; at 50.0 µM): 99.5% (active) | growth inhibition [3, 7]: -2% | growth inhibition [3, 8]: 99% (active) | growth inhibition ([3]; at 50.0 µM): 99.3% (active) | growth inhibition [4, 7]: -10% | growth inhibition [4, 8]: 99% (active) | growth inhibition ([4]; at 50.0 µM): 99% (active) | growth inhibition [5, 7]: 6% | growth inhibition [5, 8]: 99% (active) | growth inhibition ([5]; at 50.0 µM): 99.4% (active) | growth inhibition [6, 7]: 21% | growth inhibition [6, 8]: 99% (active) | growth inhibition ([6]; at 50.0 µM): 98.7% (active)

COC1CC2C=C(C)/C=C/C=C/C(=O)NC(c3ccccc3)C/C=C/CCC(O)CC(=O)C2=C1O (configuration not stated)
growth inhibition [1, 7]: 97% (active) | growth inhibition [1, 8]: 99% (active) | growth inhibition ([1]; at 50.0 µM): 91.5% (active) | growth inhibition [2, 7]: 98% (active) | growth inhibition [2, 8]: 99% (active) | growth inhibition ([2]; at 50.0 µM): 92.8% (active) | growth inhibition [3, 7]: 99% (active) | growth inhibition [3, 8]: 99% (active) | growth inhibition ([3]; at 50.0 µM): 92.5% (active) | growth inhibition [4, 7]: 98% (active) | growth inhibition [4, 8]: 99% (active) | growth inhibition ([4]; at 50.0 µM): 91.3% (active) | growth inhibition [5, 7]: 99% (active) | growth inhibition [5, 8]: 99% (active) | growth inhibition ([5]; at 50.0 µM): 88.7% (active) | growth inhibition [6, 7]: 98% (active) | growth inhibition [6, 8]: 99% (active) | growth inhibition ([6]; at 50.0 µM): 91.7% (active)

[O-][n+]1onc2c1-c1nonc1CC2
growth inhibition [1, 7]: 21% | growth inhibition [1, 8]: 9% | growth inhibition ([1]; at 50.0 µM): -33.5% | growth inhibition [2, 7]: -16% | growth inhibition [2, 8]: -6% | growth inhibition ([2]; at 50.0 µM): 5.65% | growth inhibition [3, 7]: 4% | growth inhibition [3, 8]: 22% | growth inhibition ([3]; at 50.0 µM): -10.3% | growth inhibition [4, 7]: 8% | growth inhibition [4, 8]: 21% | growth inhibition ([4]; at 50.0 µM): 16% | growth inhibition [5, 7]: 6% | growth inhibition [5, 8]: 19% | growth inhibition ([5]; at 50.0 µM): -3.95% | growth inhibition [6, 7]: -2% | growth inhibition [6, 8]: 11% | growth inhibition ([6]; at 50.0 µM): 1.15%

Nc1ccccc1C(=O)c1ccccc1
growth inhibition [1, 7]: 4% | growth inhibition [1, 8]: 8% | growth inhibition ([1]; at 50.0 µM): 76.2% (active) | growth inhibition [2, 7]: 1% | growth inhibition [2, 8]: 4% | growth inhibition ([2]; at 50.0 µM): 11% | growth inhibition [3, 7]: 1% | growth inhibition [3, 8]: 10% | growth inhibition ([3]; at 50.0 µM): 38.1% | growth inhibition [4, 7]: 4% | growth inhibition [4, 8]: 1% | growth inhibition ([4]; at 50.0 µM): 3.25% | growth inhibition [5, 7]: 0% | growth inhibition [5, 8]: -3% | growth inhibition ([5]; at 50.0 µM): 47.2% | growth inhibition [6, 7]: 4% | growth inhibition [6, 8]: 5% | growth inhibition ([6]; at 50.0 µM): 75.7% (active)

[Au+].[Au+].[Au+].[c-]1nccn1Cc1ccccc1.[c-]1nccn1Cc1ccccc1.[c-]1nccn1Cc1ccccc1
growth inhibition [1, 7]: 13% | growth inhibition [1, 8]: 97% (active) | growth inhibition ([1]; at 50.0 µM): 76.6% (active) | growth inhibition [2, 7]: 11% | growth inhibition [2, 8]: 98% (active) | growth inhibition ([2]; at 50.0 µM): 88.2% (active) | growth inhibition [3, 7]: 29% | growth inhibition [3, 8]: 97% (active) | growth inhibition ([3]; at 50.0 µM): 88.9% (active) | growth inhibition [4, 7]: 12% | growth inhibition [4, 8]: 97% (active) | growth inhibition ([4]; at 50.0 µM): 88.8% (active) | growth inhibition [5, 7]: 18% | growth inhibition [5, 8]: 98% (active) | growth inhibition ([5]; at 50.0 µM): 84.3% (active) | growth inhibition [6, 7]: 57% | growth inhibition [6, 8]: 96% (active) | growth inhibition ([6]; at 50.0 µM): 90.9% (active)

O=C1C(F)=C(N2CC2)C(=O)C(N2CCOCC2)=C1N1CC1
growth inhibition [1, 7]: 94% (active) | growth inhibition [1, 8]: 98% (active) | growth inhibition ([1]; at 50.0 µM): 90% (active) | growth inhibition [2, 7]: 99% (active) | growth inhibition [2, 8]: 98% (active) | growth inhibition ([2]; at 50.0 µM): 89.8% (active) | growth inhibition [3, 7]: 98% (active) | growth inhibition [3, 8]: 98% (active) | growth inhibition ([3]; at 50.0 µM): 89.8% (active) | growth inhibition [4, 7]: 98% (active) | growth inhibition [4, 8]: 96% (active) | growth inhibition ([4]; at 50.0 µM): 84.5% (active) | growth inhibition [5, 7]: 99% (active) | growth inhibition [5, 8]: 97% (active) | growth inhibition ([5]; at 50.0 µM): 91.9% (active) | growth inhibition [6, 7]: 97% (active) | growth inhibition [6, 8]: 97% (active) | growth inhibition ([6]; at 50.0 µM): 92% (active)

CC(C)[S-].CC(C)[S-].[Pt+2].c1ccc([PH+](c2ccccc2)c2ccccc2)cc1.c1ccc([PH+](c2ccccc2)c2ccccc2)cc1
growth inhibition [1, 7]: 4% | growth inhibition [1, 8]: 96% (active) | growth inhibition ([1]; at 50.0 µM): 88.2% (active) | growth inhibition [2, 7]: 5% | growth inhibition [2, 8]: 97% (active) | growth inhibition ([2]; at 50.0 µM): 90.3% (active) | growth inhibition [3, 7]: 2% | growth inhibition [3, 8]: 98% (active) | growth inhibition ([3]; at 50.0 µM): 86.2% (active) | growth inhibition [4, 7]: -2% | growth inhibition [4, 8]: 96% (active) | growth inhibition ([4]; at 50.0 µM): 55.9% | growth inhibition [5, 7]: 7% | growth inhibition [5, 8]: 97% (active) | growth inhibition ([5]; at 50.0 µM): 67.3% | growth inhibition [6, 7]: 4% | growth inhibition [6, 8]: 97% (active) | growth inhibition ([6]; at 50.0 µM): 95.7% (active)

C#CC1(OC(C)=O)CCC2C3CC=C4C=C(OC(C)=O)CCC4(C)C3CCC21C (configuration not stated)
growth inhibition [1, 7]: 16% | growth inhibition [1, 8]: 48% | growth inhibition ([1]; at 50.0 µM): 90.5% (active) | growth inhibition [2, 7]: -1% | growth inhibition [2, 8]: 17% | growth inhibition ([2]; at 50.0 µM): 40.2% | growth inhibition [3, 7]: 2% | growth inhibition [3, 8]: 56% | growth inhibition ([3]; at 50.0 µM): 86.9% (active) | growth inhibition [4, 7]: 10% | growth inhibition [4, 8]: 15% | growth inhibition ([4]; at 50.0 µM): -0.6% | growth inhibition [5, 7]: 1% | growth inhibition [5, 8]: 3% | growth inhibition ([5]; at 50.0 µM): 13.9% | growth inhibition [6, 7]: 2% | growth inhibition [6, 8]: -4% | growth inhibition ([6]; at 50.0 µM): 61.1%
